Bioassay records from PubChem BioAssay.
An excerpt weighted towards active compounds, which were near 4.7% of everything screened.
TRHR PAM = TRH receptor (human) allosteric enhancement; P34981; TRHR cells, fluo-8 calcium fluorescence, EC20 TRH enhancement; enhancement, % at 2 µM; hit rate 0.66% among 360,000; AID 493056; in the data active = enhancement above about 30%
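Enhancer read-out: after compound pinning and an initial kinetic agonist-mode read, an EC20 of TRH (10 nM final) was injected and fluo-8 calcium signal (Ex 480/Em 530) followed at 1 s/cycle for 100 cycles in TRHR-expressing cells.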
D1 potentiator = human D1 dopamine receptor positive modulation | P21728 | HEK293 TREx D1 cells, calcium flux, dopamine EC20 potentiation | potentiation, % at 10 µM | hit rate 0.036% among 360,000; in the data active = potentiation above about 30%
Target sequence (P21728 whole entry, looked up): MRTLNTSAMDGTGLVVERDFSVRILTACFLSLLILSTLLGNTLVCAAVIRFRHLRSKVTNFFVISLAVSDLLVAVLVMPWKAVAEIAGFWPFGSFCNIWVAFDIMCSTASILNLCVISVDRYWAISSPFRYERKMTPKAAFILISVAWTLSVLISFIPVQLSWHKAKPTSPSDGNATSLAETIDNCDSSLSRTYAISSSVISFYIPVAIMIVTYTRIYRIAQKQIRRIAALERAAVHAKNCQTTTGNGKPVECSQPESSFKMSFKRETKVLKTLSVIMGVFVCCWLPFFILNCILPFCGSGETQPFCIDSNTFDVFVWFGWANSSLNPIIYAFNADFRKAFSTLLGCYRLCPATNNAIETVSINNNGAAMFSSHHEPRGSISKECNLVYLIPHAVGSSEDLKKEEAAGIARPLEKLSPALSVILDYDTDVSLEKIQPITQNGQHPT
D1 antagonist = blocks dopamine activation of the human D1 receptor. P21728. HEK293 TREx D1 cells, calcium flux, dopamine EC80; active compounds read low. activity change, negative = inhibition, % at 10 µM. hit rate 3.2% among 360,000. AID 504652; in the data active = activity change below about -30%
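Using tetracycline-induced force-coupled D1 Hek293 cells and a calcium dye, signals were followed for 180 s after compound, then for 180 s after EC80 dopamine, to detect inhibitors.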
TRHR agonist = agonists of human TRH receptor. TRHR cells, calcium flux fluo-8, FDSS agonist mode. activation, % at 2 µM. AID 493084. P34981. hit rate 0.18% among 360,000
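TRHR-expressing cells loaded with fluo-8 calcium dye; 23 nL library compound pin-transferred, kinetic FDSS fluorescence (Ex 480/Em 530) recorded about 180 s for agonist-induced calcium release, before a 10 nM TRH EC20 addition for potentiator mode.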
D1 ag = human D1 receptor agonism. HEK293 T-REx D1 cells, calcium flux, agonist mode. activation, % at 2 µM. hit rate 1% among 360,000
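Agonism was scored from calcium flux recorded over 180 s (1 read/s) after pintool compound addition, following a 10-cycle baseline. Cells were inducible force-coupled HEK293 TREx D1, plated overnight at 30 C and loaded with no-wash calcium dye.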
Of the large screens only hits and unclear results are named; the others gave an inactive call. Rule as the data show it, unless noted: active = activation above about 30%; inactive = the rest.

COc1ccccc1NC(=S)NCC1CCC(CNC(=S)Nc2ccccc2OC)CC1 (stereo not given)	D1 antagonist -85
COc1cccc(CNC(=O)C(NS(=O)(=O)c2cccs2)C(C)C)c1 (stereo not given)	none
Cc1ccc(CNc2ccc(S(=O)(=O)N3CCOCC3)cc2[N+](=O)[O-])cc1	D1 antagonist -57
O=C(Nc1c2c(nn1-c1ccc(Cl)cc1)CS(=O)(=O)C2)c1ccc2c(c1)OCO2	none
Cc1ccc(S(=O)(=O)N(C)C)cc1NC(=O)COC(=O)c1ccc2ccccc2n1	D1 antagonist -55
Cc1ccc(S(=O)(=O)NCC(=O)OCCOc2cccc(Cl)c2)cc1	D1 potentiator 40
Cc1ccccc1NS(=O)(=O)c1ccc(Br)s1	D1 ag 50
COc1ccc(CNCCC(c2ccc(F)cc2)c2ccc(OC)cc2)cc1 (stereo not given)	D1 ag 34.2
CC1CCN(S(=O)(=O)c2cnc[nH]2)CC1	none
COc1cc(C(=O)OCCCN(C)C)cc(OC)c1OC	D1 antagonist -38.8
O=C(NCCN1CCOCC1)c1ccc2c(c1)N(Cc1cccc(F)c1)C(=O)c1ccccc1S2	none
Cc1cccc(N(C)S(=O)(=O)c2cc(-c3cnc(C4CC4)o3)ccc2C)c1	D1 antagonist -32
COc1ccc(NC(=O)CSCc2cnn(-c3ccccc3)c2-n2cccc2)cc1	none
COc1cc(CNCc2ccncc2)cc(Br)c1OCc1ccccc1F	D1 antagonist -31
CC(C(=O)Nc1ccccc1F)N1CCN(C)CC1 (stereo not given)	TRHR PAM 30
CCCCCN(C(=O)COC(=O)c1ccc(C)cc1)c1c(N)n(CCCC)c(=O)[nH]c1=O	D1 antagonist -34.6
COc1nccnc1NS(=O)(=O)c1ccc(NC(=S)NC(=O)/C=C/c2ccc(F)cc2)cc1	D1 antagonist -37.8
CCNc1ccc(-c2nc(-c3ccncc3)no2)cc1[N+](=O)[O-]	none
Cc1ccc(-n2cc(-c3ccccc3)c3c(NC4CCCC4)ncnc32)cc1	none
O=c1cc(-c2ccc(F)cc2)nc(SCc2nc(-c3ccc(Cl)cc3)no2)[nH]1	TRHR PAM 43.2
CC(Oc1ccccc1)C(=O)Nc1ccc(C(N)=O)cc1 (stereo not given)	none
O=C(Nc1ccc(N=Nc2ccccc2)cc1)c1ccccc1Cl	none
CCC1CCC(N2CCN(c3ccc([N+](=O)[O-])cc3)CC2)CC1 (stereo not given)	none
CCOc1cc2c(cc1OCC)C(C(=O)O)C(c1cc(Br)c(O)c(OC)c1)N(C)C2=O (stereo not given)	D1 antagonist -32
Oc1ccccc1CNc1nc2ccccc2n1CCN1CCCCC1	none
COc1ccc(NC(=O)CCNS(=O)(=O)c2ccc3c(c2)CCN3C(=O)C2CC2)cc1Cl	none
CCN(CC(=O)NCc1cccs1)C(=O)/C=C/c1ccc(OC)cc1OC	none
CCOC(=O)c1cnc2ccccc2c1Nc1cc(C(=O)O)ccc1C	TRHR PAM 37
Cc1ccc(Cn2cc(S(=O)(=O)c3cccc(Cl)c3)c(=O)c3cc(F)c(N4CCCCC4)cc32)cc1	none
COC(=O)c1c(C)[nH]c(C(=O)C(C)OC(=O)C2CC(=O)N(c3ccc(C)cc3)C2)c1C (stereo not given)	none (no result: D1 potentiator)
O=S(=O)(Nc1nc2ccccc2nc1Nc1ccccc1Br)c1ccccc1	none
Cc1nc2ccc([N+](=O)[O-])cc2c(=O)n1Cc1ccccc1Br	D1 antagonist -43
COc1ccccc1CCNC(=O)CCCn1c(=O)c2cccn2c2cccnc21	none
CCCN(CCC)c1nc(-c2ccccn2)nc2ccccc12	none
COc1ccc(-c2cc(C(=O)Nc3cc(OC)c(OC)c(OC)c3)no2)cc1OC	TRHR PAM 39
CCc1ccc(NC(=O)Cn2cnc3nc4c(cc3c2=O)CCCC4)cc1	D1 antagonist -32.4
O=C(Cn1c(=O)n(-c2ccc(F)cc2)c(=O)c2sccc21)NC1CCCCC1	D1 antagonist -61.3
CCN(CC)S(=O)(=O)c1ccc(NC(=O)CN(c2ccccc2)S(=O)(=O)N(C)C)cc1	none
Cc1ccc(NC(=O)c2ccc(C)c(S(=O)(=O)N3CCCCCC3)c2)cc1	none
CN(CC(=O)Nc1ccc(F)cc1F)S(=O)(=O)c1ccc(C(=O)N2CCOCC2)s1	none
C=C(C)c1cccc(C(C)(C)NC(=O)Nc2ccc(OC)nc2)c1	none
Cc1cc(/C=N/NC(N)=S)c(O)c(/C=N/NC(N)=S)c1	TRHR agonist 148, D1 ag 277
COCCN1CCc2nc(SCC(=O)Nc3ccc(Br)cc3)[nH]c(=O)c2C1	none
Cc1ccc(C)c(NC(=O)CSc2nnc(CNC(=O)c3ccccc3)n2-c2ccccc2)c1	none
O=C(N/N=C/c1ccc(N2CCOCC2)cc1)c1ccc(O)cc1	D1 antagonist -54.6
O=C(O)c1cccc(N/N=C(\N=Nc2ccccc2)c2ccccc2)c1	none
O=C(CCCO)CCCCCCCCC[C@H]1N[C@H](CO)[C@@H](O)[C@@H]1O	D1 antagonist -45.4
Cc1ccc(-n2cc(-c3ccccc3)c3c(=O)[nH]cnc32)cc1	D1 antagonist -66.1
COc1ccc(-c2csc(NC(=O)C3CCCCN3S(=O)(=O)c3ccccc3)n2)cc1 (stereo not given)	D1 antagonist -37
Cc1ccc(N(CC(=O)Nc2cccc(Cl)c2)S(=O)(=O)c2cccs2)cc1	none
C=CCC1NS(=O)(=O)OC(COC)C1C (stereo not given)	none
COc1ccccc1Nc1nn2c(=O)c3ccc(C(=O)NCCc4ccccc4)cc3nc2s1	none
COc1ccc(-c2csc(N(CCCN(C)C)C(=O)c3ccccc3C)n2)cc1	D1 antagonist -54, D1 ag 33
CCCc1cc(C(=O)Nc2cccc3ccccc23)n(C)n1	none
COc1c(O)cc2oc(-c3ccc(O)cc3)cc(=O)c2c1O	none
Cc1ccc(N2C(=O)C3C4C=CC(CNC(=S)Nc5ccc(Cl)cc5)(O4)C3C2=O)cc1 (stereo not given)	D1 antagonist -31
COc1ccc(OC)c(C2=C[N+](=O)C(C)(C)C(C)(C)N2[O-])c1	D1 potentiator 54
Cc1cc(C)nc(N/N=C/c2ccc3c(c2)OCCO3)n1	D1 antagonist -32
c1coc(-c2nc3ccccn3c2Nc2ccc3c(c2)OCCO3)c1	D1 antagonist -48.6
Cc1nn(C)c(C(=O)NNC(=S)NCc2ccccc2)c1Cl	TRHR PAM 39.1, D1 antagonist -32.1
COc1ccc(OCCOc2ccc(N(C)S(=O)(=O)c3ccccc3)cc2)cc1	D1 ag 42
CCN1CCN(c2ccc(NC(=O)c3cccc(OCc4ccccc4)c3)cc2)CC1	D1 ag 38.5
CC(NCCCOc1cccc2ccccc12)c1ccccc1 (stereo not given)	D1 ag 38.9
CCOc1ccc(NC(=O)CSc2nnc(Cn3cnc([N+](=O)[O-])n3)n2CC)cc1	D1 antagonist -38
